# Test results from ChEMBL document CHEMBL3988442, “University of Dundee, Small-Polar-MMV Screening Library” (2021).
# The whole screen tested about 66,000 compounds, of which about 960 (1.5%) showed an effect of 50% or more. This excerpt belongs to a sample that is enriched for strong results.
# System: Trypanosoma brucei
# Test: Trypanosoma brucei 72 hour study
# Type: functional, organism-based
# Parameters: scale not given: in the data most compounds retested in dose-response had high values
compound,measurement,setting,value
O=C(C1CC1)N1CCC2(CCN2Cc2ccc(F)cc2)C1.O=C(O)C(F)(F)F (centres undefined),Percent Effect,"30.3 µM, […]",-12.66%
Cc1cccnc1CN1CC[C@H](Oc2cccc(F)c2)[C@@](C)(O)C1,Percent Effect,"30.3 µM, […]",-17.61%
O=C1CC(NS(=O)(=O)c2ccc(Br)cc2)CN1 (centres undefined),Percent Effect,"30 µM, 30.03 µM",-19.04%
CN(C(=O)CSc1ccccn1)C1CCCN(CCc2ccccc2)C1 (centres undefined),Percent Effect,"30 µM, 30.03 µM",106.3%
CC(C)C(=O)NCC(=O)N(C)C1CCCN(CCc2ccccc2)C1 (centres undefined),Percent Effect,"30.3 µM, […]",1.246%
CN(C(=O)CCc1ccncc1)C1CCCN(CCc2ccccc2)C1 (centres undefined),Percent Effect,"30 µM, 30.03 µM",2.42%
Cn1cc(C(=O)NC(Cn2cccn2)C(C)(C)C)cn1 (centres undefined),Percent Effect,"30.3 µM, […]",-4.857%
CCn1nccc1C(=O)NC(Cn1cccn1)C(C)(C)C (centres undefined),Percent Effect,"30.3 µM, […]",-6.087%
CC(C)(C)C(Cn1cccn1)NC(=O)c1ccco1 (centres undefined),Percent Effect,"30.3 µM, […]",101.2%
CC(CNC(=O)CCCn1cncn1)N1CCc2ccccc2C1 (centres undefined),Percent Effect,"30 µM, 30.03 µM",-32.01%
CCCC(=O)Nc1sc(C(=O)OCC)c(C)c1C#N,Percent Effect,"30 µM, 30.03 µM",19.97%
CCOC(=O)c1sc(NC(=O)CN(C)S(C)(=O)=O)c(C#N)c1C,Percent Effect,"30 µM, 30.03 µM",-8.874%
Cc1sc(NC(=O)CN(C)S(C)(=O)=O)c(C#N)c1C,Percent Effect,"30 µM, 30.03 µM",51.13%
Cl.O=C(Nc1nc2c(s1)CNCC2)NC1CCCC1,Percent Effect,"30 µM, 30.03 µM",-50.11%
Cl.NC(C(=O)N1CCSc2ccccc2C1)c1ccccc1 (centres undefined),Percent Effect,"30 µM, 30.03 µM",1.138%
Cc1nn2c(-c3snnc3C)nnc2s1,Percent Effect,"30 µM, 30.03 µM",-55.36%
COCCC(=O)N1CC2(CCN(Cc3cccc(Cl)c3)CC2)C1.O=C(O)C(F)(F)F,Percent Effect,"30 µM, 30.03 µM",-25.19%
Cc1nnc(N2CC[C@H]3C[C@@H](C(=O)N4CCCC4)O[C@H]3C2)s1.O=C(O)C(F)(F)F,Percent Effect,"30.3 µM, […]",-391.5%
O=C(Nc1cccc(F)c1)C1CCCN1c1nccs1 (centres undefined),Percent Effect,"30.3 µM, […]",1.599%
O=C(Nc1ccc(OC2CCCC2)cc1)C1CCCN1c1nccs1 (centres undefined),Percent Effect,"30.3 µM, […]",83.44%
O=C1NCc2ccc(NC(=O)C3CCCN3c3nccs3)cc21 (centres undefined),Percent Effect,"30 µM, 30.03 µM",23.55%
O=C(N1CCOCC1)[C@@]12CCO[C@@H]1CCN(CC1CCCC1)C2.O=C(O)C(F)(F)F,Percent Effect,"30 µM, 30.03 µM",-11.27%
CN(Cc1cccc(F)c1)C(=O)CS(=O)(=O)Cc1c(Cl)cccc1Cl,Percent Effect,"30.3 µM, […]",83.04%
Cc1ccccc1CS(=O)(=O)CC(=O)N(C)Cc1cccc(F)c1,Percent Effect,"30.3 µM, […]",-71.65%
CN(Cc1cccc(F)c1)C(=O)CS(=O)(=O)Cc1ccc(Cl)c(Cl)c1,Percent Effect,"30.3 µM, […]",45.42%
CCOc1nnc(CN(C)CC2CCCN2c2cccnn2)s1 (centres undefined),Percent Effect,"30 µM, 30.03 µM",2.197%
O=C(O)C(F)(F)F.O=C(O)C(F)(F)F.O=C(c1cnc2n1CCN(Cc1ccccc1)C2)N1CCCC1,Percent Effect,"30.3 µM, […]",-305.8%
COc1ccc(N2CCC(N3CCOC(C(F)(F)F)C3)CC2)cc1 (centres undefined),Percent Effect,"30 µM, 30.03 µM",-19.82%
NC1CCN(C2CCN(c3ccc(-c4ccco4)cc3)CC2)CC1,Percent Effect,"30.3 µM, […]",-49.5%
CNC1CCN(C2CCN(c3ccc(-c4ccco4)cc3)CC2)CC1,Percent Effect,"30.3 µM, […]",100.1%
NCC1CCN(C2CCN(c3ccc(-c4ccco4)cc3)CC2)C1 (centres undefined),Percent Effect,"30.3 µM, […]",100.4%
CCc1cccc(N2CCC(NC(=O)c3ccco3)CC2)c1,Percent Effect,10 µM,-6.636%
same,Percent Effect,"30.3 µM, […]",-4.063%
O=C(O)c1ccccc1C1CCN(C2CCN(c3ccccc3)CC2)C1 (centres undefined),Percent Effect,"30.3 µM, […]",-16.4%
Cn1cc(CN2CCc3onc(C(=O)N4CCCC4)c3C2)cn1.O=C(O)C(F)(F)F,Percent Effect,"30.3 µM, […]",-19.54%
O=C(c1cscn1)N1C[C@H]2CCC[C@@]2(COCc2ccccn2)C1,Percent Effect,"30.3 µM, […]",-7.729%
Cc1ccc(CNC(CN2CCN(C)CC2)c2ccccc2)cc1C (centres undefined),Percent Effect,"30 µM, 30.03 µM",57.4%
COc1cccc(CNC(CN2CCN(C)CC2)c2ccccc2)c1 (centres undefined),Percent Effect,"30 µM, 30.03 µM",-23.58%
Cc1cccc(CNC(CN2CCN(C)CC2)c2ccccc2)c1 (centres undefined),Percent Effect,"30 µM, 30.03 µM",38.01%
CN1CCN(CC(NCc2cccc(O)c2)c2ccccc2)CC1 (centres undefined),Percent Effect,"30 µM, 30.03 µM",100.4%
CN1CCN(CC(NCc2ccc(F)c(F)c2)c2ccccc2)CC1 (centres undefined),Percent Effect,"30 µM, 30.03 µM",-11.08%
Cc1ccc(CNC(CN2CCN(C)CC2)c2ccccc2)cc1 (centres undefined),Percent Effect,"30 µM, 30.03 µM",0.9317%
Cc1noc(C)c1CNCC1Cn2nncc2CO1.O=C(O)C(F)(F)F (centres undefined),Percent Effect,"30.3 µM, […]",-105.3%
COCC1CN(C(=O)CS(C)(=O)=O)Cc2ncn(CC3CC3)c21 (centres undefined),Percent Effect,"30.3 µM, […]",-30.37%
C1CCN(CCO[C@@H]2CC[C@H]3[C@H]2OCCN3CC2CCOCC2)C1.O=C(O)C(F)(F)F.O=C(O)C(F)(F)F,Percent Effect,"30 µM, 30.03 µM",-27.36%
Cc1ncsc1-c1nnc(C2CCN(Cc3ccccc3F)CC2)o1,Percent Effect,"30.3 µM, […]",-22.5%
CNCc1ccc([C@@H]2CN(C(C)=O)C[C@H]2C(=O)N(C)C)cc1.Cl,Percent Effect,"30.3 µM, […]",-5.387%
CN(C)CCN1CCC2(CCN(C(=O)c3ccncc3)CC2)C1=O.O=C(O)C(F)(F)F.O=C(O)C(F)(F)F,Percent Effect,"30.3 µM, […]",-21.17%
CN1CCOCC12CCN(Cc1ccoc1)CC2.O=C(O)C(F)(F)F.O=C(O)C(F)(F)F,Percent Effect,"30.3 µM, […]",-44.43%
